Rows were chosen to be rich in hits. Some 19% of all compounds tested hit in one or more screens of this group.
DT40 TDP1 CPT = growth inhibition of DT40 Tdp1-/-;hTDP1 cells with camptothecin (screen for TDP1 inhibitors). chicken DT40 Tdp1-/-;hTDP1 cells + 20 nM CPT, ATP luminescence, 48 h. Potency, µM (titrated, usually from 46.2 µM), for the others: at the highest dose activity change, negative = growth inhibition, actives largely listed as inhibitors. actives 12% (n = 420,000). AID 686979; note: nearly all actives have a fitted effect of over 55% in size
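Cell growth measured by CellTiter-Glo luminescence after a minimum 48 h, 37 C compound exposure with 20 nM CPT in Tdp1-knockout DT40 cells stably expressing hTDP1, seeded 400/well; qHTS titration format.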
HT1080 IDH1KD tx = toxicity to HT-1080 IDH1 knockdown cells (counter line); AID 686971; actives 2% (n = 360,000); Potency, µM (highest dose often 46.1 µM), for the others: at the highest dose activity, negative = toxicity, usual class: cytotoxic; HT-1080 IDH1 knockdown viability, ATP luminescence, 48 h;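 note: 0% = DMSO wells and -100% = cell-free medium wells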
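Knockdown cells (IDH1KD HT-1080) received compounds 2 h after plating at 750 cells/well and were kept 48 h at 37 °C in 5% FBS RPMI. A CellTiter-Glo luminescence read gave % activity for curve fitting.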
KB-V1 MDR tox = KB-V1 MDR subline cytotoxicity. KB-V1 MDR cells viability, CellTiter-Glo, 72 h. Potency, µM (titrated, usually from 46.1 µM), actives largely listed as cytotoxic. actives 3.4% (n = 400,000). AID 1347076; note: nearly all actives have a fitted effect of over 60% in size
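Luminescent ATP read-out (CellTiter-Glo, 10 min) measures survival of drug-selected KB-V1 MDR cells after 72 h, 37 degrees C compound exposure. Medium: phenol-red-free DMEM, 10% FBS. Values from fitted concentration-response curves.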
TDP1 cell noCPT = qHTS for Inhibitors of human tyrosyl-DNA phosphodiesterase 1 (TDP1): qHTS in cells in absence of CPT; DT40 Tdp1-/- hTDP1 cells, no CPT, ATP luminescence, 48 h; AID 686978, 2013; actives 15% (n = 420,000); Potency, µM (highest dose often 46.2 µM), inactives show at the top dose activity change, negative = growth inhibition, hits mostly inhibitors; note: nearly all actives have a fitted effect of over 55% in size
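Stably hTDP1-transfected Tdp1-null chicken DT40 cells were treated with library compounds minus camptothecin and grown for at least 48 hr at 37 °C, after which cellular ATP was quantified by luminescence.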
KB-3-1 tox = KB-3-1 parental cell cytotoxicity; KB-3-1 viability, CellTiter-Glo ATP luminescence, 72 h; actives 1.4% (n = 400,000); Potency, µM (top dose mostly 46.1 µM), hits mostly cytotoxic; note: nearly all actives have a fitted effect of over 60% in size
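Using CellTiter-Glo luminescence, growth of non-resistant KB-3-1 adenocarcinoma cells is assessed 72 h after pin-tool compound addition at 37 °C. Normalized responses across the concentration series yield fitted curves.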
HT1080-NT tox = kills 2HG-producing HT-1080-NT fibrosarcoma cells; HT-1080-NT fibrosarcoma viability, CellTiter-Glo ATP luminescence, 48 h; Potency, µM (highest dose often 46.1 µM), for inactives: top-dose activity, negative = less viability, most hits filed as cytotoxic; actives 1.6% (n = 360,000); AID 686970;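 note: NT is the 2HG producing partner of a matched IDH1 knockdown line; 0% = DMSO-treated cells and -100% = media-only wells without cells; nearly all actives have a fitted effect of over 55% in size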
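HT-1080-NT; 750 cells/well; 5% FBS RPMI; 48 h compound, 37 degrees C; CellTiter-Glo luminescence; curve fitting and curve-class assignment.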
The depositor's hits bear a star; i = inactive; ? = inconclusive; nt = no result given. Calls come from the whole dose curve; as a rule, active = well fitted curve in the direction sought with a large enough effect; inconclusive = small, poorly fitted or top-dose-only effect, or another doubt; inactive = no such curve, though single readings can be large; an effect the other way counts as inactive or inconclusive. Unless noted, % is set by controls: 0 for no effect and ±100 for the full control effect; potency is the fitted concentration of half-maximal effect.

SMILES	DT40 TDP1 CPT	HT1080 IDH1KD tx	KB-V1 MDR tox	TDP1 cell noCPT	KB-3-1 tox	HT1080-NT tox
Cc1cccc(C)c1NC(=O)N1CCC(c2nc3ccccc3o2)CC1	-12%	-14%	21µM*	-9%	i	12%
COc1ccc(-c2cc(C(=O)N/N=C/c3cccnc3)c3cc(C)cc(C)c3n2)cc1	18µM*	?	?	8.2µM*	i	?
CC(C)(C)c1ccc(S(=O)(=O)NCc2ccc(C(=O)NCc3ccccn3)cc2)cc1	21µM*	2%	i	18µM*	?	-1%
CC(=O)Nc1ccc2c(c1)C(N1CC3CCC(CC3)C1)c1ccccc1-2 (stereo not drawn)	?	?	i	-21%	?	-20%
CCCCCCn1c(SCCC)nc2c1c(=O)[nH]c(=O)n2C	-23%	4%	i	10µM*	i	-2%
CC/C=C/C(=O)N1CC2(CC(c3cccc(NC(=O)CC(c4ccccc4)c4ccccc4)c3)=NO2)C[C@@H]1C(N)=O (stereo partly drawn)	-86%	-21%	i	16µM*	i	-29%
O=C(NCC1CCN(S(=O)(=O)c2ccccc2)CC1)Nc1ccc(F)cc1	?	-6%	i	?	i	0%
CCOC(=O)[C@]12CCCC=C1N(Cc1ccccc1)C(=O)[C@H](CC(=O)NCCCN1CCCC1=O)C2	-3%	26%	i	-2%	i	21%
Cc1nc2nncn2c(NCc2ccc(F)cc2)c1C	5.2µM*	nt	i	4.1µM*	?	nt
CC(=O)Nc1ccc(SCC(=O)c2ccc(Br)s2)cc1	?	18µM*	i	?	i	26µM*
O=C(/C=C/c1ccc(-c2cccc([N+](=O)[O-])c2)o1)N1CCOCC1	16µM*	-22%	?	18µM*	i	-20%
Cn1c(N2CCC(C(N)=O)CC2)nc2c1c(=O)n(Cc1ccc(Br)cc1)c(=O)n2C	-10%	-4%	i	-22%	i	6%
O=c1c2c3c(sc2n(CCN2CCCCC2)c(=O)n1Cc1ccco1)CCCCC3	13µM*	?	?	18µM*	i	?
Cc1cccc(C(=O)N/N=C/c2ccncc2)c1	-3%	1%	i	4%	i	0%
Cc1ccc(C(=O)NCCCc2ccccc2)c(Cl)c1	14%	2%	i	8%	i	11%
CC(C)c1ccccc1NC(=O)COC(=O)c1c2c(nc3ccccc13)CCN(Cc1ccccc1)C2	?	?	?	10µM*	?	?
Cc1nc([N+](=O)[O-])c(Br)n1CC(=O)c1ccc(Br)cc1	7.3µM*	?	?	8.2µM*	?	21µM*
NS(=O)(=O)c1cccc(NC(=O)COC(=O)c2ccccc2SCC(=O)N2CCCC2)c1	-3%	-2%	i	-22%	i	1%
O=C(CCc1ccccc1)N1CCCN(C(=O)CCc2ccccc2)CC1	0%	9%	21µM*	?	i	13%
CCC(=O)c1ccc(OCC(=O)Nc2ccc(N3CCOCC3)cc2N2CCOCC2)cc1	-2%	22%	i	-12%	i	12%
Cn1c(=O)c2c(-c3ccccc3)n(-c3cc(C(=O)O)ccc3O)cc2n(C)c1=O	-15%	14%	i	5%	i	28%
CC1(C)Cc2cccc(OCC(=O)Nc3ccccc3N3CCOCC3)c2O1	?	8%	3.7µM*	?	i	11%
COc1ccc(OCc2cc(C(=O)NCCN3CCCC(O)C3)no2)c(Cl)c1 (stereo not drawn)	-3%	-10%	i	14%	i	-13%
O=S(=O)(c1ccccc1)N1CCC2(CC1)CN(Cc1ccccc1)C2	-6%	nt	nt	?	nt	nt
O=C(NCCCN1CCN(c2ccccc2F)CC1)C1CCN(S(=O)(=O)N2CCOCC2)CC1	7%	2%	i	4%	i	2%
SMILES	DT40 TDP1 CPT	HT1080 IDH1KD tx	KB-V1 MDR tox	TDP1 cell noCPT	KB-3-1 tox	HT1080-NT tox
CCCCOc1ccc(C2(C)NC(=O)NC2=O)cc1 (stereo not drawn)	?	-15%	i	18µM*	i	-2%
COc1ccccc1NC(=O)Cn1c(SCC(=O)Nc2ccc(F)cc2)nc2ccccc21	?	nt	i	?	i	nt
CC(C)(C)C(=O)N1CCN(CCN2C(=O)c3cccc4cccc(c34)C2=O)CC1	-23%	16%	i	-28%	i	14%
COC(=O)C1=NN(C(=O)c2ccccc2)C(C)(O)C1 (stereo not drawn)	?	?	i	23µM*	i	2%
Oc1ccc2c(c1)C1CCCC1(N1CCOCC1)O2 (stereo not drawn)	23µM*	4%	i	?	i	14%
CCOC(=O)[C@]12CCC=C1N(CCC1=CCCCC1)C(=O)[C@H](CC(=O)NCc1cccc(C(F)(F)F)c1)C2	?	-5%	?	21µM*	i	-27%
Cc1ccc(NC(=O)Cn2c(SCc3cccc(F)c3)nc3ccncc32)c(C)c1	?	nt	i	?	i	nt
CCC(=O)N(CC(=O)Nc1sc(C)c(C)c1C(N)=O)C1CCCC1	23µM*	18%	?	13µM*	i	1%
Cc1cccc(CSc2cn(CC(=O)N3CCCC3)c3ccccc23)c1	26µM*	nt	nt	16µM*	nt	nt
CN(C)c1nc(-c2ccccc2)ncc1S(=O)(=O)c1ccccc1	0%	4%	i	?	i	0%
COc1ccc(C(=O)N2CCCCC2c2cc(C(=O)NCc3ccc(F)cc3)no2)cc1 (stereo not drawn)	16µM*	-4%	i	?	i	2%
Cc1ccc(S(=O)(=O)Oc2ccccc2/C=N/NC(N)=S)cc1	4.1µM*	?	?	6.5µM*	6.5µM*	4.5µM*
CCOc1ccc2ncc(S(=O)(=O)c3ccccc3)c(N3CCN(c4ccccc4)CC3)c2c1	15µM*	21%	i	?	i	24%
COc1ccc(C(=O)Nc2ncccc2C)cc1S(=O)(=O)N1CCOCC1	1%	5%	i	-2%	i	-3%
Cn1c(SCC(=O)Nc2ccc(C(N)=O)cc2)nc2c(c1=O)SCC2	7%	8%	i	-4%	i	2%
O=C(c1cc[n+]([O-])cc1)N1CCc2c([nH]c3ccccc23)C1c1ccccc1Cl (stereo not drawn)	-1%	?	i	-20%	i	-21%

High-throughput results deposited in PubChem BioAssay by National Center for Advancing Translational Sciences (NCATS).
